According to PubChem BioAssay (NCI):
Compounds without any hit were thinned out: in the full panel of roughly 83,000, 20% have a hit.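 Cells were grown in 96-well plates and exposed to the test compound at a single concentration for 48 hours; results are reported as percent growth, with values below 10 considered active.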 A number with no mark means an inactive call. Activity calls are given as the source filed them.

Each compound was assayed on SK-OV-3 ovarian (assay: NCI-60 one-dose screen, 48 h (100 = growth as untreated, 0 = no growth, -100 = all killed)). Conditions: 10 µM unless noted.
For `CC1=CC(C)(C)Nc2ccc(Cc3ccc4c(c3)C(C)=CC(C)(C)N4)cc21`, the growth was 105%.
`Clc1ccc2c(NCCNc3nc(N4CCCCC4)nc4ccccc34)ccnc2c1` was tested, and the growth was -2.73% (active).
In the case of `Cc1ccc(C(SCC(N)C(=O)O)(c2ccccc2)c2ccc(C)cc2)cc1` (stereo not given), the growth is reported as 28.6%.
`CCN1CCN(c2nc(NCCNc3ccnc4cc(Cl)ccc34)c3ccccc3n2)CC1` was tested, and the growth was 51.8%.
In the case of `CCN(CC)S(=O)(=O)c1ccc(OC)c(NC(=O)c2[nH]c(C)c3c2CCCCC3=O)c1`, the growth is reported as 20.4%.
With `OC(COc1cccc2ccccc12)CN1CCN(c2ccccc2Cl)CC1` (stereo not given) the growth was 89.2%.
In the case of `Clc1ccc2nc3nc4ccc[nH]c4cc3c2c1`, the growth is reported as 98.1%.
Compound `CN(C)C(=S)N=Nc1c(O)[nH]c2ccccc12` has a growth of 18.8%.
With `COc1ccc(C(=S)N2CCN(c3cccc(Cl)c3)CC2)cc1` the growth was 107%.
`C#CCOc1ccc2ncnc(Nc3cccc(CNC(=O)CCl)c3)c2c1` was tested, and the growth was 48.1% [8.25 µM].
With `O=c1c2c3c(sc2nc(N/N=C/c2cn(-c4ccccc4)nc2-c2ccc(Cl)cc2)n1Cc1ccccc1)CCCC3` the growth was 102%.
Work on `CN(C)c1ccc(NC(=O)c2ccc(/C=C/C(=O)c3ncc[nH]3)cc2)cc1` yielded a growth of 64.2%.
Work on `CN1CCN=C1c1ccc(NC(=O)c2ccc(C(=O)Nc3ccc(C4=NCCN4C)cc3)cc2)cc1` yielded a growth of 96.5%.
For `O=c1cc(CSc2nnc(SCc3cc(=O)oc4c3ccc3ccccc34)o2)c2ccc3ccccc3c2o1`, the growth was 98.8%.
For `Oc1ccccc1-c1nnc(CNc2ccc(Cl)cc2)o1`, the growth was 19.5%.
Work on `CCN(CC)c1ccc(/C=N\NC(=O)/C=C/C=C/c2ccc3c(c2)OCO3)c(O)c1` yielded a growth of 39.5%.
Work on `O=C(Cc1ccc(/C=C/C(=O)c2ncc[nH]2)cc1)Nc1ccc(F)cc1` yielded a growth of 52%.
Compound `CSc1ccc(-c2n[nH]nc2-c2cc3ccccc3s2)cc1` has a growth of 52.7%.
For `CC(C)(C)N1CCC1CN` (stereo not given), the growth was 104%.
For `Cc1cc(N2CCCCCC2)nc(NC2CCCC(Nc3ccnc4cc(Cl)ccc34)C2)n1` (stereo not given), the growth was -82.8% (active).

Each compound was assayed on IGROV1 ovarian in the same assay as above. Conditions: 10 µM unless noted.
`Cn1cc(C(=O)c2nc(-c3c[nH]c4ccc(F)cc34)no2)c2cc(F)ccc21` showed a growth of 66.8%.
With `c1ccc(Cn2cc(-c3nc4ccccc4s3)c3cccnc32)cc1` the growth was 94.3%.
With `O=[N+]([O-])c1ccccc1/C=N\NC(=S)N/N=C/c1ccccc1[N+](=O)[O-]` the growth was 15%.
In the case of `Cn1cc(C(=O)c2nc(-c3c[nH]c4ccc(Br)cc34)no2)c2cc(F)ccc21`, the growth is reported as 61.3%.
For `COc1cccc(-c2nc(SCC(=O)Nc3ccc(C(=O)/C=C/c4ccc(OC)c(OC)c4)cc3)[nH]c(=O)c2C#N)c1`, the growth was 103%.
With `Cc1cc(N2CCN(C)CC2)nc(NC2CCCC(Nc3ccnc4cc(Cl)ccc34)C2)n1` (stereo not given) the growth was 10.5%.
Work on `COCCNc1ccc2c3c(cccc13)C(=O)N(CCN(C)C)C2=O` yielded a growth of 18.1%.
Work on `FC(F)(F)c1[nH]ncc1-c1nc2ccc3n[nH]c(C#Cc4cccnc4)c3c2c2c1CCCC2` yielded a growth of 17.8%.
`Cc1ccc(/C=C2\SC(=S)N(CC(=O)NCCCN3CCOCC3)C2=O)cc1` was tested, and the growth was 107%.
With `Cc1ncc(C(=O)Nc2ccc(CN3CCN(C)CC3)c(C(F)(F)F)c2)cc1C#Cc1cnc2cccnn12` the growth was 5.84% (active).
In the case of `CC(C)(C)CC(C)(C)c1ccc(OCCOCC[N+](C)(C)Cc2ccccc2)cc1`, the growth is reported as -45.9% (active).
With `O=C1Nc2c(ccc(Cl)c2Cl)/C1=C\c1cc(C(F)(F)F)cc(C(F)(F)F)c1` the growth was 3.13% (active).
`Cc1cc2c3ccccc3ccc2[n+]2ccccc12` was tested, and the growth was 34%.
`COc1ccc(-n2nc(C)c3c(Nc4ccc(NC(=O)Nc5cc(C(F)(F)F)ccc5F)cc4)ncnc32)cc1` was tested, and the growth was 39.2%.
`CC1=CC(C)(C)Nc2ccc(Cc3ccc4c(c3)C(C)=CC(C)(C)N4)cc21` gave a growth of 92.7%.
`Clc1ccc2c(NCCNc3nc(N4CCCCC4)nc4ccccc34)ccnc2c1` was tested, and the growth was 30.4%.
For `Cc1ccc(C(SCC(N)C(=O)O)(c2ccccc2)c2ccc(C)cc2)cc1` (stereo not given), the growth was -32% (active).
Work on `CCN1CCN(c2nc(NCCNc3ccnc4cc(Cl)ccc34)c3ccccc3n2)CC1` yielded a growth of 28.6%.
In the case of `CCN(CC)S(=O)(=O)c1ccc(OC)c(NC(=O)c2[nH]c(C)c3c2CCCCC3=O)c1`, the growth is reported as 24.8%.
In the case of `OC(COc1cccc2ccccc12)CN1CCN(c2ccccc2Cl)CC1` (stereo not given), the growth is reported as 117%.
Compound `Clc1ccc2nc3nc4ccc[nH]c4cc3c2c1` has a growth of 52.9%.
In the case of `CN(C)C(=S)N=Nc1c(O)[nH]c2ccccc12`, the growth is reported as -58.9% (active).
`Cc1cn2c(/C=C3/C(=O)Nc4c3ccc3ccccc43)c(C(F)(F)F)nc2s1` showed a growth of 42.1%.
Compound `COc1ccc(C(=S)N2CCN(c3cccc(Cl)c3)CC2)cc1` has a growth of 104%.
`C#CCOc1ccc2ncnc(Nc3cccc(CNC(=O)CCl)c3)c2c1` was tested, and the growth was -5.04% [8.25 µM] (active).
Work on `O=c1c2c3c(sc2nc(N/N=C/c2cn(-c4ccccc4)nc2-c2ccc(Cl)cc2)n1Cc1ccccc1)CCCC3` yielded a growth of 92.4%.
`O=C(CN1C(=O)/C(=C/c2ccc(Cl)cc2)SC1=S)NCCCN1CCOCC1` showed a growth of 108%.
In the case of `CN(C)c1ccc(NC(=O)c2ccc(/C=C/C(=O)c3ncc[nH]3)cc2)cc1`, the growth is reported as 69.8%.
For `CN1CCN=C1c1ccc(NC(=O)c2ccc(C(=O)Nc3ccc(C4=NCCN4C)cc3)cc2)cc1`, the growth was 90.1%.
With `O=c1cc(CSc2nnc(SCc3cc(=O)oc4c3ccc3ccccc34)o2)c2ccc3ccccc3c2o1` the growth was 94.9%.
`Oc1ccccc1-c1nnc(CNc2ccc(Cl)cc2)o1` showed a growth of 25.9%.
With `O=C(Cc1ccc(/C=C/C(=O)c2ncc[nH]2)cc1)Nc1ccc(F)cc1` the growth was 39%.
Work on `CSc1ccc(-c2n[nH]nc2-c2cc3ccccc3s2)cc1` yielded a growth of 46.4%.
In the case of `CC(C)(C)N1CCC1CN` (stereo not given), the growth is reported as 112%.
For `Cc1cc(N2CCCCCC2)nc(NC2CCCC(Nc3ccnc4cc(Cl)ccc34)C2)n1` (stereo not given), the growth was -47.1% (active).
